# Reference: PubChem BioAssay (NCATS)
# “And” between values parts separate entries of the source, which are not always exact repeats. Equal values may be shown once. Records with an inconclusive call do not appear. The source made the active and inactive calls. Unless noted, the call rests on the fitted dose curve; in most records, active means well fitted curve in the direction sought with a large enough effect; inconclusive means small, poorly fitted or top-dose-only effect, or another doubt; inactive means no such curve, though single readings can be large; an effect the other way counts as inactive or inconclusive.
# Assay: qHTS assay for small molecule agonists of the antioxidant response element (ARE) signaling pathway measured by Nrf2-dependant transcriptional activity - cell viability counter screen (AID 720653; active means well fitted curve in the direction sought with a large enough effect in the repeat runs; an effect the other way counts as inactive or inconclusive)
# Settings: ARE-bla HepG2 viability, CellTiter-Glo ATP luminescence, 16 h; max response: hits give low values
# Method in brief: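 ARE-bla HepG2 cells (2,000/well) rested 5 hrs at 37C/5% CO2, then exposed to compounds in DMSO for 16 hrs. Viability was read in the same wells as intracellular ATP by luminescence, 30 min at room temperature after reagent addition.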
# On the % scale 0 is the no-effect control and ±100 the full control effect.
row,SMILES,max response
1,C=CCC1=C(C)[C@@H](OC(=O)[C@@H]2[C@@H](C=C(C)C)C2(C)C)CC1=O,-11.6% (inactive)
2,Cc1ccccc1C(=O)Nc1cccc(OC(C)C)c1,-14.9% (inactive)
3,CCOC1Oc2ccc(OS(C)(=O)=O)cc2C1(C)C (centres undefined),-22.7% (inactive)
4,Nc1ccc([N+](=O)[O-])cc1Cl,3.06% (inactive)
5,CCCCC(CC)C(=O)Cl (centres undefined),-2.12% (inactive)
6,CCNc1nc(NC(C)(C)C)nc(SC)n1,-11.3% (inactive)
7,CCOP(=O)(OCC)SCSCC,2.19% (inactive)
8,CCOP(=O)(OCC)SCSC(C)(C)C,4.97% (inactive)
9,CNC(=O)Oc1ccc(N(C)C)c(C)c1,5.88% (inactive)
10,COC(=O)c1ccccc1CS(=O)(=O)NC(=O)Nc1nc(OC)cc(OC)n1,-5.06% (inactive)
11,Cc1cc(Cl)ccc1OCC(=O)O,17.3% (inactive) and -19.3% (inactive)
12,CCOP(=S)(OCC)Oc1cnc2ccccc2n1,3.82% (inactive)
13,CCOP(=S)(S)OCC,2.15% (inactive)
14,CCCCN(CC)C(=O)SCCC,-4.49% (inactive)
15,O=[N+]([O-])c1ccc(Oc2ccc(C(F)(F)F)cc2[N+](=O)[O-])cc1,-18.9% (inactive)
16,C/C=C(\C)C(=O)O[C@H]1C[C@@H](OC(C)=O)[C@@]2(C(=O)OC)CO[C@H]3[C@@H](O)[C@@](C)([C@]45O[C@@]4(C)[C@H]4C[C@@H]5O[C@@H]5OC=C[C@@]54O)[C@H]4[C@]1(CO[C@]4(O)C(=O)OC)[C@@H]32,-22.9% (inactive)
17,C=CC1(C)OC(=O)N(c2cc(Cl)cc(Cl)c2)C1=O (centres undefined),-7.58% (inactive)

# Assay: qHTS assay for cell viability of HEK293 cells (AID 743288); further: nearly all actives have a fitted effect of over 50% in size
# Settings: ATP luminescence (CellTiter-Glo), 18 h; max response: hits give low values
# Method in brief: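 HEK293, 18 h, 37 C, ATP luminescence. Cells at 2,000/well were allowed at least 5 h to settle before dosing; CellTiter-Glo developed 30 min at RT.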
row,SMILES,max response
1,C/C(=N\NC(=O)Nc1cc(F)cc(F)c1)c1ncccc1C(=O)O,-5.69% (inactive) and -3.6% (inactive)
2,CCCC1COC(Cn2cncn2)(c2ccc(Cl)cc2Cl)O1 (centres undefined),-21.6% (inactive) and -21.9% (inactive)
3,Cc1cnc(C2=NC(C)(C(C)C)C(=O)N2)c(C(=O)O)c1 (centres undefined),-9.43% (inactive) and 4.33% (inactive)
4,O=S(=O)(c1ccc(O)cc1)c1ccc(O)cc1,-8.18% (inactive)
5,CCOP(=O)(O)C(N)=O,-8.79% (inactive)
6,CCOc1nc(NC)nc(NC(=O)NS(=O)(=O)c2ccccc2C(=O)OC)n1,9.14% (inactive)
7,COc1ccc(O)c(C(C)(C)C)c1,-7.51% (inactive)
8,CCOP(=S)(OCC)SCC(=O)NC(C)C,-3.84% (inactive)
9,NS(=O)(=O)C(F)(F)C(F)(F)C(F)(F)C(F)(F)C(F)(F)C(F)(F)C(F)(F)C(F)(F)F,-13.7% (inactive)
10,Clc1ccc([C@]2(Cn3cncn3)C[C@@H](Br)CO2)c(Cl)c1,-21.9% (inactive) and -13.3% (inactive)
11,CCOP(=O)(SC(C)CC)SC(C)CC (centres undefined),-14% (inactive)
12,CNC(=O)Oc1cccc2c1OC(C)(C)C2O (centres undefined),-0.251% (inactive)
13,C/C(=N\C(N)=O)N(C)Cc1ccc(Cl)nc1,0.858% (inactive)
14,O=S1OC[C@@H]2[C@H](CO1)[C@@]1(Cl)C(Cl)=C(Cl)[C@]2(Cl)C1(Cl)Cl (some centres undefined),-26.6% (inactive) and -23.3% (inactive)
15,FC(F)(F)c1ccc(OCCCOc2c(Cl)cc(OCC=C(Cl)Cl)cc2Cl)nc1,-6.52% (inactive)
16,C=CCC1=C(C)[C@@H](OC(=O)[C@@H]2[C@@H](C=C(C)C)C2(C)C)CC1=O,-2.02% (inactive)

row,SMILES,max response
1,Cc1ccccc1C(=O)Nc1cccc(OC(C)C)c1,-16% (inactive)
2,CCOC1Oc2ccc(OS(C)(=O)=O)cc2C1(C)C (centres undefined),-23.7% (inactive)
3,Nc1ccc([N+](=O)[O-])cc1Cl,-1.89% (inactive)
4,CCCCC(CC)C(=O)Cl (centres undefined),-4.59% (inactive)
5,CCNc1nc(NC(C)(C)C)nc(SC)n1,-12.7% (inactive)
6,CCOP(=O)(OCC)SCSCC,-3.03% (inactive)
7,CCOP(=O)(OCC)SCSC(C)(C)C,-8.78% (inactive)
8,CNC(=O)Oc1ccc(N(C)C)c(C)c1,-1.07% (inactive)
9,COC(=O)c1ccccc1CS(=O)(=O)NC(=O)Nc1nc(OC)cc(OC)n1,-8.65% (inactive)
10,Cc1cc(Cl)ccc1OCC(=O)O,-1.7% (inactive) and -11.8% (inactive)
11,CCOP(=S)(OCC)Oc1cnc2ccccc2n1,-3.73% (inactive)
12,CCOP(=S)(S)OCC,-0.594% (inactive)
13,CCCCN(CC)C(=O)SCCC,-1.81% (inactive)
14,O=[N+]([O-])c1ccc(Oc2ccc(C(F)(F)F)cc2[N+](=O)[O-])cc1,-11.9% (inactive)
15,C/C=C(\C)C(=O)O[C@H]1C[C@@H](OC(C)=O)[C@@]2(C(=O)OC)CO[C@H]3[C@@H](O)[C@@](C)([C@]45O[C@@]4(C)[C@H]4C[C@@H]5O[C@@H]5OC=C[C@@]54O)[C@H]4[C@]1(CO[C@]4(O)C(=O)OC)[C@@H]32,-0.199% (inactive)
16,C=CC1(C)OC(=O)N(c2cc(Cl)cc(Cl)c2)C1=O (centres undefined),-8.07% (inactive)
